Consider eleven molecules from PubChem BioAssay.

The structures appear in SMILES notation. A number with no mark means an inactive call.

The experiment in a line: cell viability in Huh7 cells, primary screen, cytotoxicity control for HCV replication inhibitor project, CellTiter-Glo luminescence, basal, 48 h (AID 1143).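 Note: Huh7 hepatoma cells carrying a hepatitis C replication reporter with no stimulus; test concentration not given here.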 The settings on record: Huh7 HCV replicon, higher = more signal, called active from +8 up or from −8 down. On the technique in general: In ATP-based viability assays light output follows the ATP content of the culture.
Turning to `C=CC[C@]1(C(=O)O)N=C(c2ccc(OCCCO)cc2)O[C@H]1c1ccccc1CN=[N+]=[N-]`, the z-score is 0.101.
Turning to `C[N+](C)(C)CCCCNC(=O)[C@H]1C[C@H]2C(=O)N3CCC[C@H]3C(=O)N2[C@H]1c1ccc(O)cc1`, the z-score is -0.102.
As for `[N-]=[N+]=NCc1ccccc1[C@@H]1OC(c2ccc(OCCCO)cc2)=N[C@]1(Cc1ccccc1)C(=O)O`, the figure is -0.354; as for `CN(C)CCCN1C(=O)[C@@]2(c3ccc([N+](=O)[O-])cc3)CC(=O)N(C3CCCCC3)[C@@H]2c2ccc(CO)cc21`, -1.79.
`CCOC1=C2C(c3ccc(C)cc3)N(S(=O)(=O)c3ccc(C)cc3)CC2n2c(=O)n(-c3ccccc3)c(=O)n2C1` (stereo unspecified): the z-score was -0.576.
As for `O=C1c2ccccc2[C@](Cc2ccccc2I)(C(=O)O)[C@H](c2ccc(CO)cc2)N1Cc1ccccc1C(F)(F)F`, the figure is -1.17.
On to `CCCCCCCCCCC(O)C1C=CC2C(=O)N(c3ccccc3)C(=O)C2N1Nc1ccc([N+](=O)[O-])cc1` (stereo unspecified), for which the z-score was -2.71.
Turning to `CCOC(=O)C1=CC[C@@H](c2cccc(Cl)c2)N(S(=O)(=O)c2ccc(C)cc2)[C@H]1c1ccc(C#N)cc1`, the z-score is -1.1.
Take `CCCCCCC#C[Si](O[C@H](c1ccccc1)c1cn([C@H](C)c2ccccc2)nn1)(C(C)C)C(C)C`: the z-score was -0.658.
Take `O=C(NCC(F)(F)F)[C@@H]1c2ccccc2C(=O)N(Cc2ccccc2)[C@H]1c1ccc(CO)cc1`: the z-score was -0.223.
As to `O=C1OCC=C[C@H]2OC34C=CCN(c5ccc(Cl)cc5)C(=O)[C@H]3N(CCCO)C(=O)[C@@H]4[C@@H]12` (stereo partly specified), the z-score is -2.14.
